For eight compounds, outcome and Potency results are on record in PubChem BioAssay (Tox21).

“And” between values parts separate entries of the source, which are not always exact repeats. Identical values can stand only once. Results filed as inconclusive are left out. A structure can be active in one record and inactive in another. The source made the active and inactive calls. Unless noted, calls come from the whole dose curve; as a rule, active = well fitted curve in the direction sought with a large enough effect in the repeat runs; inconclusive = weak or mixed curves; inactive = no such curve, though single readings can be large; an effect the other way counts as inactive or inconclusive.

Assay [1] can be described thus: Caspase-3/7 induction in CHO-K1 cells by small molecules, qHTS assay (AID 1346980). Note: nearly all actives have a fitted effect of over 15% in size. An outline of the steps: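 Wild-type CHO-K1 cells exposed to compounds for 17hr at 37 C, 5% CO2. Caspase-3/7 activity then measured by Caspase-Glo 3/7 luminescence after 30min at room temperature.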
Background: Quantitative high-throughput screening tests each substance at several concentrations.

Assay [2] in a line: Caspase-3/7 induction in HepG2 cells by small molecules, qHTS cell viability counter screen (AID 1346981). Note: series mostly up to about 92 µM; nearly all actives have a fitted effect of over 30% in size. An outline of the steps:
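Viability determined by CellTiter-Fluor fluorescence in HepG2 wells also used for the luminescent Caspase-Glo 3/7 read. Compounds were present for 16 hr at 37 C, 5% CO2 before reagent addition.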

The target in assay [3] is Nuclear receptor subfamily 1 group I member 2 (Homo sapiens) (UniProt O75469). The experiment in a line: Human pregnane X receptor (PXR) small molecule agonists, qHTS assay (AID 1346982). Note: nearly all actives have a fitted effect of over 35% in size. Note: potency is the fitted concentration of half-maximal effect. The procedure, abridged:
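Compound-induced hPXR transactivation of a CYP3A4 luciferase reporter was scored in HepG2 PXR-Luc cells over 24 hr at 37 C, 5% CO2, by luminescence.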

Assay [4] has as its target Acetylcholinesterase (Homo sapiens) (UniProt P22303). As to the kind of experiment: Acetylcholinesterase (AChE) small molecule antagonists: colormetric cell-based qHTS assay (AID 1347395; calls by dose curve; note: nearly all actives have a fitted effect of over 30% in size). The procedure, abridged: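 Homogeneous whole-cell format. SH-SY5Y cells seeded overnight, dosed with compound (30 min, 37 C, 5% CO2), then given DTNB/acetylthiocholine cocktail for 90 min at 37 C; colorimetric signal.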

Assay [5] has the same target. The experiment in a line: Acetylcholinesterase (AChE) small molecule antagonists: enzyme-based qHTS assay (AID 1347397; calls by dose curve; note: nearly all actives have a fitted effect of over 55% in size). As to conditions: Potency: AChE enzyme activity inhibition. An outline of the steps:
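Recombinant human AChE (50 mU/mL) preincubated with compound 30 min at room temperature; acetylthiocholine plus DTNB then added, and thiocholine formation read colorimetrically after 10 min at room temperature. DMSO served as vehicle control.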

The target is the same in assay [6]. As to the kind of experiment: Acetylcholinesterase (AChE) small molecule antagonists: fluorescence cell-based qHTS assay (AID 1347398; calls by dose curve; note: nearly all actives have a fitted effect of over 50% in size). As to conditions: Potency: AChE activity. An outline of the steps:
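SH-SY5Y cells (2000/well), attached overnight, incubated with compound 30 min at 37 C. Acetylthiocholine plus Thiolite Green then added for 40 min at room temperature. Thiocholine fluorescence (Ex/Em 490/520 nm) reports cellular AChE activity.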

Assay [7] has the same target. As to the kind of experiment: Acetylcholinesterase (AChE) small molecule antagonists: enzyme-based qHTS assay with human liver microsomes (AID 1347399; calls by dose curve; note: nearly all actives have a fitted effect of over 60% in size). The conditions noted are these: Potency: qHTS inhibition. The procedure, abridged: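 Recombinant human AChE (50 mU/mL in the enzyme mix) and human liver microsomes (0.25 mg/mL final) were preincubated with compound and NADPH (0.25 mg/mL final) for 30 min at 37 C. Acetylthiocholine/DTNB was then added; thiocholine was read colorimetrically after 10 min at room temperature.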

Assay [8] addresses Cytochrome P450 2D6 (Homo sapiens) (UniProt P10635). The experiment in a line: Cytochrome P450 Family 2 Subfamily D Member 6 (CYP2D6) small molecule antagonists: luciferase reporter qHTS assay (AID 1671196). Note: nearly all actives have a fitted effect of over 50% in size. Note: potency is the fitted concentration of half-maximal effect. The procedure, abridged:
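Each well received CYP2D6 with its proluciferin substrate and chemical, sat 10 min, then got NADPH regeneration solution for 1 h at room temperature. Luminescence in RLU served as the activity measure.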
(Reporter assays use an easily measured gene product as a stand-in for the process of interest.)

Assay [9] has as its target Cytochrome P450 2C19 (Homo sapiens) (UniProt P33261). The experiment in a line: Cytochrome P450 Family 2 Subfamily C Member 19 (CYP2C19) small molecule antagonists: luciferase reporter qHTS assay (AID 1671197). Note: nearly all actives have a fitted effect of over 65% in size. Note: potency is the fitted concentration of half-maximal effect. The procedure, abridged:
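Enzyme-substrate mix with proluciferin substrate (P450-Glo CYP2C19 system) preincubated with compounds 10 min at room temperature; NADPH regeneration solution added, 37C for 1 h; detection reagent stops reaction, luminescence read after 20 min. Ketoconazole positive control.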

Assay [10] concerns the target Cytochrome P450 2C9 (Homo sapiens) (UniProt P11712). As to the kind of experiment: Cytochrome P450 Family 2 Subfamily C Member 9 (CYP2C9) small molecule antagonists: luciferase reporter qHTS assay (AID 1671198). Note: nearly all actives have a fitted effect of over 50% in size. Note: potency is the fitted concentration of half-maximal effect. An outline of the steps:
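P450-Glo proluciferin substrate with CYP2C9 enzyme; 10 min RT preincubation, then NADPH regeneration 1 h at 37C; luciferin detection reagent 20 min RT, luminescence in relative luminescence units.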

Assay [11] deals with Cytochrome P450 1A2 (Homo sapiens) (UniProt P05177). As to the kind of experiment: Cytochrome P450 Family 1 Subfamily A Member 2 (CYP1A2) small molecule antagonists: luciferase reporter qHTS assay (AID 1671199). Note: nearly all actives have a fitted effect of over 50% in size. Note: potency is the fitted concentration of half-maximal effect. An outline of the steps:
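Enzymatic CYP1A2 assay, human, luminescent: 10 min compound–enzyme–substrate preincubation, 1 h NADPH-dependent turnover, 20 min detection step, room temperature throughout. Reduced light indicates lower CYP1A2 activity.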

Assay [12] concerns the target Voltage-gated inwardly rectifying potassium channel KCNH2 (Homo sapiens) (UniProt Q12809). The experiment in a line: Human Ether-a-go-go-Related Gene (hERG) channel small molecule antagonists: fluorescence cell-based qHTS assay (AID 1671200). An outline of the steps: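 Thallium served as the potassium surrogate; its influx into dye-loaded U2OS cells carrying the channel was measured by fluorescence over 2 min.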

The target of assay [13] is Cytochrome P450 3A4 (Homo sapiens) (UniProt P08684). As to the kind of experiment: Cytochrome P450 Family 3 Subfamily A Member 4 (CYP3A4) small molecule antagonists: luciferase reporter qHTS assay (AID 1671201). Note: nearly all actives have a fitted effect of over 50% in size. Note: potency is the fitted concentration of half-maximal effect. An outline of the steps:
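Relative luminescence units after 20 min with luciferin detection reagent served as read-out. Beforehand, CYP3A4 turned over a proluciferin substrate for 1 h at room temperature with NADPH regeneration, following 10 min compound preincubation.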

Chain of Voltage-gated inwardly rectifying potassium channel KCNH2 (Homo sapiens) (Q12809 whole entry, looked up): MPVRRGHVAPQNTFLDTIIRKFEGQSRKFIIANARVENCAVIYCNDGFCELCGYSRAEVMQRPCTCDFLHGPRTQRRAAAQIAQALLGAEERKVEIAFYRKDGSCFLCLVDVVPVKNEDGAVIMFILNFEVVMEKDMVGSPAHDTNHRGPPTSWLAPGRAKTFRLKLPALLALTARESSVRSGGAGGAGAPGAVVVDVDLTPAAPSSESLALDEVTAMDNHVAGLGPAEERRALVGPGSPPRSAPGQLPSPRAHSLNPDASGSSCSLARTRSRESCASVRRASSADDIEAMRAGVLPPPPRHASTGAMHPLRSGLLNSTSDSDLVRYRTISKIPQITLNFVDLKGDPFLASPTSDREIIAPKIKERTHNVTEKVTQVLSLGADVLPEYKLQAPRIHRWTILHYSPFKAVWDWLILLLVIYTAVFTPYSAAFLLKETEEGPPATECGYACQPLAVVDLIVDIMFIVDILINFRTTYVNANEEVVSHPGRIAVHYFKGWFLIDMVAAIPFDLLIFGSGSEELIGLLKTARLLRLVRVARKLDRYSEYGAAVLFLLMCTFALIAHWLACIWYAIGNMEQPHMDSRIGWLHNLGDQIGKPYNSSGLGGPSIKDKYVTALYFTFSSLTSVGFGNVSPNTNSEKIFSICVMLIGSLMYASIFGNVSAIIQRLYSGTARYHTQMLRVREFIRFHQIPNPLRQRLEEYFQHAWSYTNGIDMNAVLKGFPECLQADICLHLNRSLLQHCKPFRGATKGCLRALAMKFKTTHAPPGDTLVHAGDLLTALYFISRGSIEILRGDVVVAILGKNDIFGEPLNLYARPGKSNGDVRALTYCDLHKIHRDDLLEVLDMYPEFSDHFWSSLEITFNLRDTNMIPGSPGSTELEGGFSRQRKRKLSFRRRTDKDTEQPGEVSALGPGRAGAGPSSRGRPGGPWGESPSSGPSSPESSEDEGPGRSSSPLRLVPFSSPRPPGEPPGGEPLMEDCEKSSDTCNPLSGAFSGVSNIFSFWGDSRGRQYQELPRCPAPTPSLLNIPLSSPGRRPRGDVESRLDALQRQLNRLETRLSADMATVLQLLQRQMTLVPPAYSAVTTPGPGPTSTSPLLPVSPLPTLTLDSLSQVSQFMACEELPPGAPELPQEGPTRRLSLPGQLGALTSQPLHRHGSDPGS
Chain of Cytochrome P450 2C19 (Homo sapiens) (P33261 whole entry, looked up): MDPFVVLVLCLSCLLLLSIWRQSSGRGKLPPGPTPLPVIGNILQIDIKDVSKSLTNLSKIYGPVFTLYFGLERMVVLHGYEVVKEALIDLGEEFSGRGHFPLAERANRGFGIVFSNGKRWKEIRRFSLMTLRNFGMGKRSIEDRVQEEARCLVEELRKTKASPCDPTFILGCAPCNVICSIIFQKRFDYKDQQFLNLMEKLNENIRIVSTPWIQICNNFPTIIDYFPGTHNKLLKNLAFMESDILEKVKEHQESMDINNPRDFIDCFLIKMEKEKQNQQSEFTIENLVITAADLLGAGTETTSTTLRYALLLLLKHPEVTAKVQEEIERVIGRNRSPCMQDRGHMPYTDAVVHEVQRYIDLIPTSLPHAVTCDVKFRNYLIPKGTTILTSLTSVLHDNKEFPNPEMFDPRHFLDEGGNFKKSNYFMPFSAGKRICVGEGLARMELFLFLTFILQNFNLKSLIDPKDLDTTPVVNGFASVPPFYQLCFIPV
Chain of Cytochrome P450 2D6 (Homo sapiens) (P10635 whole entry, looked up): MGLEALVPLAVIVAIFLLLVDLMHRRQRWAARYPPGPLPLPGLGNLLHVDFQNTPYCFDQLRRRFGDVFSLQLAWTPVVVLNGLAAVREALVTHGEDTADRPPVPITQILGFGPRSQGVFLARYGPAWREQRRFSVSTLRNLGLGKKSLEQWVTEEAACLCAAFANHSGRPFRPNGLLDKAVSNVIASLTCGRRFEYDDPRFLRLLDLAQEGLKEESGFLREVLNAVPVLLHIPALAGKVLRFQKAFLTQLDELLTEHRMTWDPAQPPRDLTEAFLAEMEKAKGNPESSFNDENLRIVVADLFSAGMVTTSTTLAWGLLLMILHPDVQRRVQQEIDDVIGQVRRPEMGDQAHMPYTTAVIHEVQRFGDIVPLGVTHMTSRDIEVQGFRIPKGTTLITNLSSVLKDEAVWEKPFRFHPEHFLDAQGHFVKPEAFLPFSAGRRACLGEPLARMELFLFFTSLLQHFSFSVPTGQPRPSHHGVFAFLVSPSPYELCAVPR
Chain of Nuclear receptor subfamily 1 group I member 2 (Homo sapiens) (O75469 whole entry, looked up): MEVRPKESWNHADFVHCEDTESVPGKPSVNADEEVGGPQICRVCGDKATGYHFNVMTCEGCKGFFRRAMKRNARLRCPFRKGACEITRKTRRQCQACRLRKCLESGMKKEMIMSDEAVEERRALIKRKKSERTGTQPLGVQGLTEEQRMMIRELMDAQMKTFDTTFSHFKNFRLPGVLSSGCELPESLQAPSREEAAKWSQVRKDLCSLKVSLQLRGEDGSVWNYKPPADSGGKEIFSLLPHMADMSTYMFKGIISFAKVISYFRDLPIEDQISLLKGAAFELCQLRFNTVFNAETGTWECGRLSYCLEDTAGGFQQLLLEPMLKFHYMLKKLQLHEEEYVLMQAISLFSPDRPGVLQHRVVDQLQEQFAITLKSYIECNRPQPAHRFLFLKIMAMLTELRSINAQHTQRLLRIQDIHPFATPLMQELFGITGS
Chain of Cytochrome P450 1A2 (Homo sapiens) (P05177 whole entry, looked up): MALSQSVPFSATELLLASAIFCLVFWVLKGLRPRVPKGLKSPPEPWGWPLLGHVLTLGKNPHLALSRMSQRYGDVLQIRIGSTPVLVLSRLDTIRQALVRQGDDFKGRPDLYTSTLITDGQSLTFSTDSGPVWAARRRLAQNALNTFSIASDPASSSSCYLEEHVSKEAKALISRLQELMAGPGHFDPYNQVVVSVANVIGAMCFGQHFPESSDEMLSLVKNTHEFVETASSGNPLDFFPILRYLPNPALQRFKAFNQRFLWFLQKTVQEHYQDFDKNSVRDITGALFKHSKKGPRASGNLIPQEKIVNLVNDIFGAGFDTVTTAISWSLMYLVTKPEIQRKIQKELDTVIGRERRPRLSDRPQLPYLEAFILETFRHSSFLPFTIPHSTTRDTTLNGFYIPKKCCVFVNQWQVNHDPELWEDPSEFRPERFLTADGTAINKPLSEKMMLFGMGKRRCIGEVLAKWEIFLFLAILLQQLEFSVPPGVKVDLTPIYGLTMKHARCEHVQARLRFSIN
Chain of Cytochrome P450 2C9 (Homo sapiens) (P11712 whole entry, looked up): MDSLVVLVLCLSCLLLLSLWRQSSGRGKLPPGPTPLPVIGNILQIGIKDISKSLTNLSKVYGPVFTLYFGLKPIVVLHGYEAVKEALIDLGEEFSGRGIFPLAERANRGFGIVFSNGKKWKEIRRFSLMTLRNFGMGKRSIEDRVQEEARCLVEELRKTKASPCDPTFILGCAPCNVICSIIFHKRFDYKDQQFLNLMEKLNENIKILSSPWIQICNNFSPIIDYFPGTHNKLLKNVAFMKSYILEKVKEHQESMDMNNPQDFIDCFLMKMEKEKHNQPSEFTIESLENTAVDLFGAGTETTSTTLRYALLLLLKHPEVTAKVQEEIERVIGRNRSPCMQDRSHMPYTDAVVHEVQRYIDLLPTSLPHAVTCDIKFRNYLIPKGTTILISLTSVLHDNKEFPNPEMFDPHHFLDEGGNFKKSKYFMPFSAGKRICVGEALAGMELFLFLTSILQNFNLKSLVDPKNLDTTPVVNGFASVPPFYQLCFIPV
Chain of Cytochrome P450 3A4 (Homo sapiens) (P08684 whole entry, looked up): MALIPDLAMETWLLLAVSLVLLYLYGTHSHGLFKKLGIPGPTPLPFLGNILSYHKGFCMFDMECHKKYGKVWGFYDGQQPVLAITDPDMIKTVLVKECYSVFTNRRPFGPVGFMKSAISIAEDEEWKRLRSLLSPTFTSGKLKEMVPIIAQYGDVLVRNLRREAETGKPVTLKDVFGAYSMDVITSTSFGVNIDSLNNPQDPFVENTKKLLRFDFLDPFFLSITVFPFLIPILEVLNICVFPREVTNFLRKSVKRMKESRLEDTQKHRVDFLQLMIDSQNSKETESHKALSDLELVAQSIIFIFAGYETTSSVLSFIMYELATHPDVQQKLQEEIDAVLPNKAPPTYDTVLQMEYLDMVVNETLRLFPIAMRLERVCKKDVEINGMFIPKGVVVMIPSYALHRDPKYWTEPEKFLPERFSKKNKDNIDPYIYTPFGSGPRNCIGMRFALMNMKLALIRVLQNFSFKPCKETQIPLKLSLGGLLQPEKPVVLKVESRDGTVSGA
Chain of Acetylcholinesterase (Homo sapiens) (P22303 whole entry, looked up): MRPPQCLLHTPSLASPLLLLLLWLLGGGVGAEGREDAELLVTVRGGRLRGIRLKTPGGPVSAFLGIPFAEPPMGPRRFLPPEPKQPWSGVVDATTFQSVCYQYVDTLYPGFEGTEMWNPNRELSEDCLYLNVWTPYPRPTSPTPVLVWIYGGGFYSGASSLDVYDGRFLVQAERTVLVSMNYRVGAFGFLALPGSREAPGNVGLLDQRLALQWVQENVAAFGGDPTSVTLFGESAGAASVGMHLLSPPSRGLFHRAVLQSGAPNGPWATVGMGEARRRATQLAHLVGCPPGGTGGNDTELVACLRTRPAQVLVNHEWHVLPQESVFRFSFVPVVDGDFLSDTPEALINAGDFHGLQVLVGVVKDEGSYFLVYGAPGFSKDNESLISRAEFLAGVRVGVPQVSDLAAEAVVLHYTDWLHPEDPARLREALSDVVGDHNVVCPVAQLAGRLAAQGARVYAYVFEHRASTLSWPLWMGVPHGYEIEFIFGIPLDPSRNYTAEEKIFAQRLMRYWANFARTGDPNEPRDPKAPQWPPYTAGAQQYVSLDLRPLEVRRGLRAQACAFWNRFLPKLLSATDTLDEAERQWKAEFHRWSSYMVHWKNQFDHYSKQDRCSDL

On to `CC(C)(C)C(O)(CCc1ccc(Cl)cc1)Cn1cncn1` (centres undefined), for which the compound was classed as inactive in assay [1]. Moreover, the Potency entry in [2], in assay [4], in [5], in assay [6], in assay [7] and in assay [12] was “inactive” each time. Also, the Potency in assay [3] is 27.6 µM (active) and 9.69 µM (active); in assay [8], 28.6 µM (active) and 35.6 µM (active); in assay [9], 640 nM (active) and 448 nM (active); in assay [10], 3.21 µM (active) and 3.56 µM (active); in assay [11], 32.1 µM (active) and 28.3 µM (active); in assay [13] it was 114 nM (active) and 200 nM (active).
As to `O=c1ccc(=O)[nH][nH]1`, the call in assay [1] was inactive. The Potency entry in [2], in assay [3], in [4], in assay [5], in assay [6] and in [7] was “inactive” throughout. Further, the Potency entry in [8], in assay [9], in assay [10], in assay [11], in [12] and in assay [13] was “inactive” throughout.
With `[O-][Cl+2]([O-])O`, in [1], the compound was called inactive. Besides, the Potency entry in assay [2], in assay [3], in [4], in assay [5], in assay [6] and in [7] was “inactive” each time. Also, the Potency entry in assay [8], in assay [9], in assay [10], in assay [11], in [12] and in [13] was “inactive” in each case.
On to `O=Cc1cccc(Oc2ccccc2)c1`, for which, in assay [1], the compound was called inactive. Moreover, the Potency entry in assay [2], in [3], in [4], in assay [5], in [6] and in [7] was “inactive” in each case. For the same compound, the Potency entry in [8], in [12] and in assay [13] was “inactive” throughout. Also, the Potency in [9] was 16 µM (active) and 71 µM (active); in [10], 40.2 µM (active); in [11], 35.9 µM (active) and inactive.
Consider `CC(Br)C(=O)O` (centres undefined), for which the compound was classed as inactive in assay [1]. For the same compound, the Potency entry in assay [2], in [3], in assay [4], in [5], in [6] and in assay [7] was “inactive” in each case. Further, the Potency entry in [8], in [11], in [12] and in [13] was “inactive” in each case. Moreover, the figures for the Potency in [9] and in assay [10] were 45.3 µM (active) and 36 µM (active), respectively.
With `CCNc1nc(NC(C)(C)C)nc(SC)n1`, the compound was classed as inactive in assay [1]. In addition, the Potency result in [2], in assay [4], in assay [5], in assay [6], in assay [7] and in [8] was “inactive” in each case. Further, the Potency entry in assay [10], in assay [12] and in [13] was “inactive” in each case. The Potency in assay [3] was 30.2 µM (active) and 48.6 µM (active); in assay [9], 17.6 µM (active) and 39.9 µM (active); in [11], 7.01 µM (active) and 7.96 µM (active).
On to `CCc1cccc(C)c1N(C(=O)CCl)C(C)COC` (centres undefined), for which the compound was called inactive in assay [1]. Moreover, the Potency result in assay [2], in [4], in [5], in assay [6], in assay [7] and in assay [8] was “inactive” throughout. Moreover, the Potency entry in assay [12] and in [13] was “inactive” in each case. Besides, the Potency is 2.89 µM (active) and 3.06 µM (active) in [3]; 6.69 µM (active) and 6.33 µM (active) in assay [9]; 29.9 µM (active) and 28.3 µM (active) in assay [10]; 66.9 µM (active) and inactive in assay [11].
For the compound `CCCCCCCCCl`, the result in assay [1] was inactive. Besides, the Potency result in assay [2], in assay [4], in assay [5], in [6], in [7] and in assay [8] was “inactive” each time. Further, the Potency entry in assay [9], in assay [10], in assay [11], in assay [12] and in assay [13] was “inactive” in each case. Besides, the Potency in assay [3] was 63.1 µM (active) and inactive.
